Hit rate of the full screen: of about 390,000 compounds, about 1,400 (0.36%) were called active. Not shown: some 2% with an inconclusive outcome. Calls follow the shape of the dose curve; as a rule, active = well fitted inhibition curve with a large enough effect; inconclusive = small, poorly fitted or top-dose-only effect; inactive = no such curve, though single readings can be large or run the other way. The full list was thinned out, with actives kept by preference.
Each compound was assayed against Flap endonuclease 1 (Homo sapiens) (UniProt P39748) (assay: qHTS Assay for the Inhibitors of Human Flap endonuclease 1 (FEN1).). Settings: Recombinant FEN1 flap cleavage, fluorescence, 15 min; series mostly up to 114 µM; activity change, negative = inhibition: at the top concentration.
Text: The major human flap endonuclease FEN1 is an efficient structure-specific enzyme that recognizes and cleaves a 5'-unannealed DNA flap. It belongs to the RAD2 family nucleases, which are involved in DNA metabolism and are highly conserved in prokaryotes and eukaryotes. FEN1 is a key enzyme in DNA replication, repair and maintenance of genomic stability. 5'-flap removal by FEN1 is critical for Okazaki fragment processing during lagging strand DNA synthesis, long-patch base excision repair (LP BER), and regulating or facilitating recombination events. […] Deletion of the yeast FEN1 gene, i.e. rad27, results in an increased frequency of short DNA (3-32 bp) repeats, micro- and mini-satellite formation, trinucleotide repeat expansion, spontaneous recombination events, and a severe growth defect in association with cell cycle arrest in late S/G2 phase. […] Cells from fen1-/- blastocysts show increased apoptotic cell death after ionizing radiation treatment, and chicken cells lacking the fen1 gene are hypersensitive to DNA alkylating agents, e.g. methylmethane sulfonate (MMS) and N-methyl-N'-nitro-N-nitrosoguanidine (MNNG), as well as hydrogen peroxide.
NIH Chemical Genomics Center [NCGC]
NIH Molecular Libraries Probe Centers Network [MLPCN]
Assay Submitter (PI): David Wilson, National Institute of Aging
Three uL of reagents (buffer in column 3 and 4 as negative control and 10 nM FEN1 in columns 1, 2, and 5-48) were dispensed into 1,536-well black solid-bottomed plate. Compounds (23 nL) were transferred via Kalypsys pin tool equipped with 1536-pin array (10 nL slotted pins, V&P Scientific, San Diego, CA). The plates were then incubated for 15 min at room temperature, and 1 uL substrate (50 nM final concentration) were added to start the reaction read twice at 0 min read and 15 min on ViewLux reader. Throughout the screen, reagent bottle and all liquid lines were chilled and made light-tight to minimize reagent degradation. All screening operations were performed on a fully integrated robotic system (Kalypsys, San Diego, CA) containing one RX-130 and two RX-90 anthropomorphic robotic arms (Staubli, Duncan, SC). Library plates were screened starting from the lowest and proceeding to the highest concentration, and a "double-dipping" step of the highest concentration was required to access higher concentrations of compounds. Vehicle-only plates, with DMSO being pin-transferred to the entire column 5-48 compound area, were inserted uniformly at the beginning and the end of each library in order to monitor for and record any shifts in the background, which can be affected by reagent dispensers or loss in enzyme activity overtime. Screening data was corrected, normalized, and concentration-effect relationships were derived by using publicly-available curve fitting algorithms developed in-house (http://ncgc.nih.gov/pub/openhts). A four parameter Hill equation was fitted to the concentration-response data by minimizing the residual error between the modeled and observed responses.
% is scaled to controls: 0 for no effect and ±100 for the full control effect; potency is read from the fitted curve at half-maximal effect.
Also: nearly all actives have a fitted effect of over 65% in size.

Chain of Flap endonuclease 1 (Homo sapiens) (P39748 whole entry, looked up, the tested form may be a part): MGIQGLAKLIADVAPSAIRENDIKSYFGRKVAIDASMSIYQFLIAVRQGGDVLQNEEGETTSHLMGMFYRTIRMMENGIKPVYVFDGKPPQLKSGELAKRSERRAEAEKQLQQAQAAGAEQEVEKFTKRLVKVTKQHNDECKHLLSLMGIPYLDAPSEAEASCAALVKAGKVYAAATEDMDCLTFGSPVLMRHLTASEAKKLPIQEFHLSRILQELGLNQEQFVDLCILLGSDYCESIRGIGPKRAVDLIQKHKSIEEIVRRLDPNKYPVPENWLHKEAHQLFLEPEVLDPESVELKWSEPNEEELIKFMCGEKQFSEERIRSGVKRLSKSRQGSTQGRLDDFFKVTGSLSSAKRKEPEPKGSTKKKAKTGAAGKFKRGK

Compound | activity change, negative = inhibition | Potency
COc1ccc2c(c1)NP(=S)(c1ccccc1)N2 (stereo not given) | -3.42% (inactive) | –
CC1C(=O)OC2CCN3CC=C(COC(=O)C(C)(O)C1(C)O)C23 (stereo not given) | 18.1% (inactive) | –
Cc1cc(C)c2c(c1)NP(=S)(c1ccccc1)N2 (stereo not given) | 4.1% (inactive) | –
COC1C(O)C(C)OC(OC2CCC3(C=O)C(CCC4C3CCC3(C)C(C5=CC(=O)OC5)CCC43O)C2)C1O (stereo not given) | 0.394% (inactive) | –
COc1ccc(CN2C(=O)NC(=O)/C(=C\c3ccc(OC)c(OC)c3OC)C2=O)cc1 | -6.59% (inactive) | –
O=P1(Oc2ccccc2)CC(O)C(O)C(COCc2ccccc2)O1 (stereo not given) | -2.48% (inactive) | –
O=C(O)/C=C/c1ccc2c(c1)OCO2 | 39.2% (inactive) | –
CC(=O)OC1C2(CC3N4C(=O)C5(CO)SSC4(CC31O)C(=O)N5C)OC(C)C(C)(C)C2=O (stereo not given) | 0.834% (inactive) | –
O=C(O)c1cc[c]([Sb](=[O])([OH])[OH])cc1[N+](=O)[O-] | – | 1.41 µM (active)
CO[C@H]1[C@@H](O)[C@@H](C)O[C@H](O[C@H]2[C@H](Oc3cccc4c(O)c5c(=O)oc6ccc(C)c7c(=O)oc(c34)c5c67)O[C@H](C)[C@H](O)[C@@H]2O)[C@@H]1O | – | 10 µM (active)
C[C@]12CCC3C(CC[C@H]4[C@H](O)[C@H](O)CC[C@]34C)C1CCC2=O (stereo not given in full) | -5.27% (inactive) | –
c1ccc2c(c1)[I+]c1ccccc1-2 | – | 50.1 µM (active)
COc1cccc(N2C(=O)NC(=O)/C(=C\c3ccc([N+](=O)[O-])s3)C2=O)c1 | – | 39.8 µM (active)
CCC(C)(O)C(=O)OC1C(=O)OC2CC3C(C)=CC(=O)C(O)C3(C)C3C4(O)OCC23C1C(C)C4O (stereo not given) | 2.84% (inactive) | –
CCOC(=O)CC(SP1(=S)OCC2(CCCCO2)C(C2CCCCO2)O1)C(=O)OCC (stereo not given) | -27.9% (inactive) | –
O=C(c1ccccc1[N+](=O)[O-])N1CCC2(CC1)OCCO2 | -1.26% (inactive) | –
N#Cc1c(Cl)c(Cl)c(Cl)c(C#N)c1Cl | -1.6% (inactive) | –
CC12CCC(O)CC1CCC1C2CCC2(C)C(C(=O)CC(O)C(F)(F)F)CCC12 (stereo not given) | -6.23% (inactive) | –
CCC(=O)OC(Cc1ccccc1)(c1ccccc1)C(C)CN(C)C (stereo not given) | -8.26% (inactive) | –
COc1cc([C@@H]2c3cc4c(cc3[C@H](OC(C)=O)[C@H]3COC(=O)[C@H]23)OCO4)cc(OC)c1OC | 0.697% (inactive) | –

Reference: PubChem BioAssay AID588795 (National Center for Advancing Translational Sciences (NCATS), 2011)
